Data published in PubChem BioAssay (EPA / NIEHS).
Inconclusive results are not listed. Active and inactive are the calls of the source. How the source made its calls, unless noted: active means hit-call score of the fitted dose curve at least 0.9, where 1 is the maximum; inactive means score below 0.9.

Legend:
[1] = target: human RAR-related Orphan Receptor beta (RORb), RORB (gene 6096) (UniProt Q92753); assay: ATG_RORb_TRANS: Attagene TRANS-FACTORIAL HepG2 Assay for human RAR-related Orphan Receptor beta (RORb) (AID 2283010; active means hit-call score of the fitted dose curve at least 0.9, where 1 is the maximum)
human RAR-related Orphan Receptor beta (RORb), RORB (gene 6096), sequence (Q92753 whole entry, looked up, the tested form may be a part): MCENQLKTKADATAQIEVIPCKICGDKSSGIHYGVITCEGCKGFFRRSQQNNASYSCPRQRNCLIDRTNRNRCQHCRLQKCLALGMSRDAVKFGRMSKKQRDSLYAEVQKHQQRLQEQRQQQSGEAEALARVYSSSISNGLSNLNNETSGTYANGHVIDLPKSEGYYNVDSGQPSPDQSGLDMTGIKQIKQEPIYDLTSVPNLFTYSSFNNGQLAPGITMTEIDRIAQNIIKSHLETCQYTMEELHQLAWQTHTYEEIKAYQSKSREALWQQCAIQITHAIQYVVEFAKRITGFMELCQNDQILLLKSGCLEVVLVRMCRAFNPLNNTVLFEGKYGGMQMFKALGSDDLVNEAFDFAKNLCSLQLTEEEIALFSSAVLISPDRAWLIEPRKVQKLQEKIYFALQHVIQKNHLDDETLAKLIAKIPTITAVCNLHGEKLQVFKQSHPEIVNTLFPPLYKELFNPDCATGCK
Method in brief: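 HepG2, transient MRTU transfection (GAL4-UAS reporters, exogenous NR-Gal4 chimeras); 24 h compound exposure; total RNA → RT-PCR → 6-FAM primer extension → HpaI digest → CE fluorescence. Positive direction vs DMSO baseline.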

[2] = target: Retinoic acid receptor RXR-alpha (Homo sapiens) (UniProt P19793); assay: ATG_RXRa_TRANS: Attagene TRANS-FACTORIAL HepG2 Assay for human Retinoid X Receptor alpha (RXRa) (AID 2283012; active means hit-call score of the fitted dose curve at least 0.9, where 1 is the maximum)
Retinoic acid receptor RXR-alpha (Homo sapiens), sequence (P19793 whole entry, looked up, the tested form may be a part): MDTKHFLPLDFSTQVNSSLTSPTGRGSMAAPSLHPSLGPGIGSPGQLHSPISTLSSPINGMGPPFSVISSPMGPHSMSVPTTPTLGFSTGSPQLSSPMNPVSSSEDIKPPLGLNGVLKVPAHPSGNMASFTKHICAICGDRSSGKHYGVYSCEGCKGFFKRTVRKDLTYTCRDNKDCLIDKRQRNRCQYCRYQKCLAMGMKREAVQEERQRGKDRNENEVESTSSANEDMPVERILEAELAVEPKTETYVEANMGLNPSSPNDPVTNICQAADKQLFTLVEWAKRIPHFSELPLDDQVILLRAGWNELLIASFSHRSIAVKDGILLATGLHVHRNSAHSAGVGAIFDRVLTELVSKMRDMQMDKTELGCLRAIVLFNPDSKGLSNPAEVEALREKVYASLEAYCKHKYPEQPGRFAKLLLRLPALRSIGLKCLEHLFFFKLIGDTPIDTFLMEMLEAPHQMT
Method in brief: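 Read-out: fluorescent reporter-transcript fragments quantified by capillary electrophoresis after RT-PCR. Transiently transfected HepG2 cells carrying GAL4-UAS reporters and NR-GAL4 chimeras were exposed to chemical for 24 h; activity scored as increase over DMSO.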

[3] = target: human Retinoid X Receptor beta (RXRb), RXRB (gene 6257) (UniProt P28702); assay: ATG_RXRb_TRANS: Attagene TRANS-FACTORIAL HepG2 Assay for human Retinoid X Receptor beta (RXRb) (AID 2283013; active means hit-call score of the fitted dose curve at least 0.9, where 1 is the maximum)
human Retinoid X Receptor beta (RXRb), RXRB (gene 6257), sequence (P28702 whole entry, looked up, the tested form may be a part): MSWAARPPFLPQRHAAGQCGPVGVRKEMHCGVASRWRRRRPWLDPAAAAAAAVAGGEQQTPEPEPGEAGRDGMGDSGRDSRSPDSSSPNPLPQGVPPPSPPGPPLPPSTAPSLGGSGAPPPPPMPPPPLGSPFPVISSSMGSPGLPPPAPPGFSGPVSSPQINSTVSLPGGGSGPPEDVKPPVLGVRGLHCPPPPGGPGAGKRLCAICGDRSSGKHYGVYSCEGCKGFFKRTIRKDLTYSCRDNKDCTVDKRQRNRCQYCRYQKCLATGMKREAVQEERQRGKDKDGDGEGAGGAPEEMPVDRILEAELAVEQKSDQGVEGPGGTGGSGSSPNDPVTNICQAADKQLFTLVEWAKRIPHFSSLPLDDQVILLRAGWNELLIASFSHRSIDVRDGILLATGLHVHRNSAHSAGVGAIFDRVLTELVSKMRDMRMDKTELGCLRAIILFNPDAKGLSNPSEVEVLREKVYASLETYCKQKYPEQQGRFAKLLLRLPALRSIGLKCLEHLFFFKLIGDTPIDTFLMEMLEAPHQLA
Method in brief: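 Read-out: reporter mRNA induction via RT-PCR plus capillary electrophoresis fluorescence, analysed as signal increase relative to DMSO. Cells were human HepG2, transiently transfected with GAL4-UAS reporter constructs and chimeric receptor-Gal4 fusions, dosed for 24 h.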

[4] = target: human Thyroid Receptor alpha (THRa1), THRA (gene 7067) (UniProt P10827); assay: ATG_THRa1_TRANS: Attagene TRANS-FACTORIAL HepG2 Assay for human Thyroid Receptor alpha (THRa1) (AID 2283014; active means hit-call score of the fitted dose curve at least 0.9, where 1 is the maximum)
human Thyroid Receptor alpha (THRa1), THRA (gene 7067), sequence (P10827 whole entry, looked up, the tested form may be a part): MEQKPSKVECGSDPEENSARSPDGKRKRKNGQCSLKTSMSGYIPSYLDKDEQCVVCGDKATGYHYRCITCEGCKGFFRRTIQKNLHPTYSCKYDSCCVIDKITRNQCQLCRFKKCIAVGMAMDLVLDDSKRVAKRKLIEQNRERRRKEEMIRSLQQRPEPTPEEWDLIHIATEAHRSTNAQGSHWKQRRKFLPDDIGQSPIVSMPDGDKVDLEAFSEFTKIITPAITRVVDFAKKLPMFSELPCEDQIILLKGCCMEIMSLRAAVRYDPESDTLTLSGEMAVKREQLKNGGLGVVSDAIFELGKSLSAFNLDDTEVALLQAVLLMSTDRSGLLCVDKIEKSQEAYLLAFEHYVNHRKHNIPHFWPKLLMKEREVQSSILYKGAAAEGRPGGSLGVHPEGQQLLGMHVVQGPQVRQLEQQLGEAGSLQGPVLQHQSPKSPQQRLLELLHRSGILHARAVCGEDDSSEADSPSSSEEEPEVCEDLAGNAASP
Method in brief: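 HepG2 cells transiently transfected with chimeric NR-Gal4 and GAL4-UAS reporter units, dosed 24 h. Reporter mRNA quantified by RT-PCR, fluorescent labeling, HpaI digestion and capillary electrophoresis; gain-of-signal fit versus DMSO.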

[5] = read-out: E-selectin (Homo sapiens) (UniProt P16581); assay: BSK_3C_Eselectin: BioMAP Diversity Plus: 3C Assay for Eselectin Biomarker Activity (AID 2283015); conditions: primary human endothelial cells (HUVEC); actives raise or lower the signal
Method in brief: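 Primary human umbilical vein endothelial cells (3C system), read 24 h after compound addition; E-selectin measured by ELISA. Bidirectional curve fitting against DMSO baseline; cytotoxicity by parallel SRB total-protein staining.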

[6] = read-out: Interleukin-1 alpha (IL1a), IL1A (gene 3552); assay: BSK_BE3C_IL1a: BioMAP Diversity Plus: BE3C Assay for Interleukin-1 alpha (IL1a) Biomarker Activity (AID 2283016); conditions: primary human bronchial epithelial cells; actives raise or lower the signal
Method in brief: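 ELISA read-out of IL-1a from human lung bronchial epithelial primary cells, 24 h post-dose. Gain or loss of signal fitted relative to DMSO negative control.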

[7] = read-out: Monocyte Chemoattractant Protein-1 (MCP1), CCL2 (gene 6347); assay: BSK_3C_MCP1: BioMAP Diversity Plus: 3C Assay for Monocyte Chemoattractant Protein-1 (MCP1) Biomarker Activity (AID 2283017); conditions: primary human endothelial cells (HUVEC); actives raise or lower the signal
Method in brief: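 Human umbilical vein endothelial cells (3C system) exposed to chemicals for 24 h; MCP-1 quantified by ELISA against the DMSO baseline with bidirectional fitting, and parallel SRB staining used to assess cytotoxicity.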

[8] = read-out: Monocyte Chemoattractant Protein-1 (MCP1), CCL2 (gene 6347); assay: BSK_4H_MCP1: BioMAP Diversity Plus: 4H Assay for Monocyte Chemoattractant Protein-1 (MCP1) Biomarker Activity (AID 2283018); conditions: primary human endothelial cells (HUVEC); actives raise or lower the signal
Method in brief: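 HUVEC primary cells, 24 h post-dose, MCP-1 by ELISA. Gain or loss of signal fitted bidirectionally vs DMSO baseline. Cytotoxicity: SRB stain (0.1% after 10% TCA fixation), read 560 nm, parallel cultures.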

[9] = read-out: Human Leukocyte Antigen - DR isotype (HLADR), HLA-DRA (gene 3122); assay: BSK_3C_HLADR: BioMAP Diversity Plus: 3C Assay for Human Leukocyte Antigen - DR isotype (HLADR) Biomarker Activity (AID 2283019); conditions: primary human endothelial cells (HUVEC); actives raise or lower the signal
Method in brief: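 HUVEC monoculture, HLA-DR measured by ELISA 24 h after chemical dosing. Fitted bidirectionally against DMSO baseline; parallel SRB staining assessed cytotoxicity, with 3C proliferation read by SRB at 48 h.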

[10] = target: human RAR-related Orphan Receptor gamma (RORg), RORC (gene 6097) (UniProt P51449); assay: ATG_RORg_TRANS: Attagene TRANS-FACTORIAL HepG2 Assay for human RAR-related Orphan Receptor gamma (RORg) (AID 2283011; active means hit-call score of the fitted dose curve at least 0.9, where 1 is the maximum)
human RAR-related Orphan Receptor gamma (RORg), RORC (gene 6097), sequence (P51449 whole entry, looked up, the tested form may be a part): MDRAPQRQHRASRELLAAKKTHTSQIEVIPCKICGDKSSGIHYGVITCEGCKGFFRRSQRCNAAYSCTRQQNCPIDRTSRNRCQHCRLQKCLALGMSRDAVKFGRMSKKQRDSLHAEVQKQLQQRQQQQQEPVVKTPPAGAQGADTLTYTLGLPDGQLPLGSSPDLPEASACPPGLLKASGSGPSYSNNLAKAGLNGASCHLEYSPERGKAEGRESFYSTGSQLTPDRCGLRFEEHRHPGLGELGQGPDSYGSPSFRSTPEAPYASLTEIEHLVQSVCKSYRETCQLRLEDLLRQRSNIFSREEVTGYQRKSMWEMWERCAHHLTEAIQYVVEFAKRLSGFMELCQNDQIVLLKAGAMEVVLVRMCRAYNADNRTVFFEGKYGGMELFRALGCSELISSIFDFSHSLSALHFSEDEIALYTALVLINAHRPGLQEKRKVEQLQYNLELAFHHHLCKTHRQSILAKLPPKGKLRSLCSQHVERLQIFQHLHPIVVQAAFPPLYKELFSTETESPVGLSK
Method in brief: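 HepG2 cells transiently transfected with GAL4-UAS reporter units and chimeric RORg-Gal4 construct; after 24 h chemical exposure, reporter mRNA measured by RT-PCR with fluorescent capillary electrophoresis, gain of signal fitted against DMSO.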

Measured: AC50

E-selectin (Homo sapiens), sequence (P16581 whole entry, looked up): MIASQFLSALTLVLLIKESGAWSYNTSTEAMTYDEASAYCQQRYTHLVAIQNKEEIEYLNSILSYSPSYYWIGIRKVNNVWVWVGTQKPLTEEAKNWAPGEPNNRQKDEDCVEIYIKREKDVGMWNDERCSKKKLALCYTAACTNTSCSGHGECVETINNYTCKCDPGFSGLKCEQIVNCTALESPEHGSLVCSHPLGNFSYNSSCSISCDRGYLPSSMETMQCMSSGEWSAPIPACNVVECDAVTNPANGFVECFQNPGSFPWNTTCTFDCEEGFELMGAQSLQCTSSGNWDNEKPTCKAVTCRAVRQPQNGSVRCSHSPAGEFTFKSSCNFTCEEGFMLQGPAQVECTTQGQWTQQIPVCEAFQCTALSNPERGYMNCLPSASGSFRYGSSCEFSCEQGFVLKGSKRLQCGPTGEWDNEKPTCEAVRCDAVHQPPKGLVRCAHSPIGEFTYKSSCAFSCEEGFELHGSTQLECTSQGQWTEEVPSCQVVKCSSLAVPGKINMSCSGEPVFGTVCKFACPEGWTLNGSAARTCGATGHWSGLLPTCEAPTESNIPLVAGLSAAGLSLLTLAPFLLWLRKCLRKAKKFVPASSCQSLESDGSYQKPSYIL

CC1(C)NC(=O)NC1=O
inactive: [1] | [2] | [3] | [4] | [5] | [6] | [7] | [8] | [9]

CCCCc1ccc2c(n1)[C@@H](c1ccc(OC)cc1C[C@H](C)C(=O)O)[C@H](C(=O)O)[C@H]2c1ccc2c(c1)OCO2
inactive: [1] | [10] | [2] | [5] | [6] | [7] | [9]

Nc1ccccc1N
active: [9] 20 µM
inactive: [1] | [2] | [3] | [4] | [6] | [7]

COc1ccc2c(c1)c(CC(=O)O)c(C)n2C(=O)c1ccc(Cl)cc1
inactive: [1] | [2] | [5] | [6] | [7] | [8] | [9]

NCC1(Cc2noc(=O)[nH]2)CCCCC1
inactive: [1] | [10] | [2] | [5] | [6] | [7] | [8] | [9]

CCCCCC(=O)O
inactive: [2] | [3] | [5] | [6] | [7] | [9]

Clc1cc(Cl)c(Cl)cc1Cl
inactive: [2] | [5] | [6] | [7] | [9]

CCc1c(C(=O)NN2CCCCC2)nn(-c2ccc(Cl)cc2Cl)c1-c1ccc(Br)cc1
inactive: [2] | [6]
active: [7] 7.54 µM | [8] 5.41 µM | [9] 10.4 µM

COCCOC[C@H](CC1(C(=O)NC2CCC(C(=O)O)CC2)CCCC1)C(=O)Oc1ccc2c(c1)CCC2 (some centres undefined)
inactive: [2] | [5] | [6] | [7] | [8] | [9]

CC(=O)OCCOCCOCCOC(C)=O
inactive: [3] | [4] | [5] | [6] | [7] | [9]

CCCCCCCCCCC
inactive: [6] | [7] | [9]

COc1cc(-c2nc(NC(=O)c3cc4cc(C)cc(C)c4n3CC(=O)O)sc2CCC2CCCCC2)c(OC)cc1Cl
inactive: [4]
active: [6] 3.38 µM | [7] 2.91 µM | [8] 5.38 µM | [9] 3.08 µM

OC[C@@H](O)[C@@H](O)[C@H](O)[C@H](O)CO
inactive: [6] | [7] | [8] | [9]

CC(CO)OC(C)CO (centres undefined) (tested in a mixture with another compound)
active: [3] 13.8 µM
inactive: [2] | [5] | [6] | [7] | [9]

CN1CCN(Cc2cc(-c3ccc4[nH]c(=O)oc4c3)co2)[C@@H](c2ccc(F)cc2)C1
active: [7] 17.6 µM | [9] 27.6 µM
inactive: [2] | [5] | [6]

CC(=O)Oc1ccccc1C(=O)O
active: [2] 127 µM | [3] 8.23 µM
inactive: [5] | [6] | [7] | [9]

Cc1nc(C)nc(N2C[C@@H](C)N(c3ccnc([C@@H](C)O)n3)[C@@H](C)C2)n1
inactive: [2] | [5] | [6] | [7] | [8] | [9]

Oc1ccc2c(c1)OC[C@@H](N1CCC(O)(c3ccc(F)cc3)CC1)[C@H]2O
inactive: [2] | [3] | [5] | [6] | [7] | [9]

CN[C@H]1CC[C@@H](c2ccc(Cl)c(Cl)c2)c2ccc(S(N)(=O)=O)cc21
active: [5] 30.6 µM | [6] 30.3 µM | [7] 27.5 µM | [9] 14.7 µM

NC(=O)Cn1c(=O)cc(CCN2CCN(c3nccc4sccc34)CC2)c2ccc(F)cc21
inactive: [2] | [5] | [6] | [7] | [8] | [9]

CC(=O)C(C)=CC1C(C)=CCCC1(C)C (centres undefined)
inactive: [2] | [5] | [6] | [7] | [8] | [9]
active: [3] 27.9 µM

CCCCCCCCCCCC(=O)OC
inactive: [2] | [6] | [7] | [9]
active: [3] 57.9 µM

CCCCCCCCCCO
inactive: [5] | [6] | [7] | [9]

Cc1ccc(Cl)cc1
inactive: [2] | [6] | [7] | [8] | [9]

Cc1ccccc1Cl
inactive: [3] | [4] | [5] | [6] | [7] | [8] | [9]

c1cc(-c2ccncc2)ccn1
inactive: [6] | [7] | [8] | [9]

Cc1nc(-c2ccc3c(c2)CCN(CCC2CCC(NC(=O)/C=C/c4ccc(F)cc4)CC2)CC3)no1 (centres undefined)
inactive: [5] | [6] | [7]
active: [9] 5.83 µM

CC1=C(/C=C/C(C)=C/C=C/C(C)=C/CO)C(C)(C)CCC1
inactive: [6] | [7]
active: [2] 1.87 µM | [3] 0.474 µM | [5] 19.3 µM | [9] 25.3 µM

O=C(OCCCCCOC(=O)c1ccccc1)c1ccccc1
inactive: [3] | [4] | [5] | [6] | [7] | [8] | [9]

Cc1cccc(Nc2cc(Cl)nc(SCC(=O)O)n2)c1C
inactive: [6] | [7] | [8] | [9]

COC(=O)c1ccc(O)cc1
active: [3] 55.3 µM
inactive: [6] | [7] | [9]
